Activity calls are given as the source filed them.
Key:
[1] = system: Plasmodium falciparum Sir2 (PF13_0152, Sir2A); experiment: pfSir2 binders on small-molecule microarrays, primary screen, biochemical, small-molecule microarray, 635 nm fluorescence (AID 1098); conditions: small-molecule microarray binding, fluorescence 635 nm; higher = more signal;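 further: score merges spot fluorescence intensity with its signal-to-noise ratio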
[2] = small-molecule microarray binders of probe aDKK1, primary screen, biochemical, biotinylated probe, 635/667 nm fluorescence (AID 1099); conditions: higher = more signal;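 further: score merges 667nm spot fluorescence with signal to noise across triplicate slides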
[3] = small-molecule microarray binders of probe aCHRDL2, primary screen, biochemical, biotinylated probe, 635/667 nm fluorescence (AID 1100); conditions: higher = more signal
[4] = splicing luciferase reporter signal modulators, primary screen, spliceosome inhibition project, cell-based, HEK293, splice +/- reporter (AID 1101); conditions: luminescence, 24 h, higher = more signal, called active from +8 up or from −8 down;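 further: HEK293 cells carrying a splicing-competent luciferase reporter gene; test concentration not given here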
[5] = biological target: Fibroblast growth factor 10 (Homo sapiens) (UniProt O15520); experiment: FGF10 binders on small-molecule microarrays, primary screen, biochemical, small-molecule microarray, 635 nm fluorescence (AID 1102); conditions: FGF10 binding, fluorescence 635 nm, higher = more signal
[6] = system: glycogen synthase kinase-3 (GSK3A per assay name; protocol says GSK3B); experiment: GSK3 binders on small-molecule microarrays, primary screen, biochemical, small-molecule microarray, 635 nm fluorescence, GSK3A (AID 1103); conditions: small-molecule microarray binding, fluorescence 635 nm; higher = more signal; further: the record names both GSK3A and GSK3B
[7] = biological target: Epidermal growth factor receptor (Homo sapiens) (UniProt P00533); experiment: EGFR binders on small-molecule microarrays, primary screen, biochemical, small-molecule microarray, 635 nm fluorescence (AID 1104); conditions: EGFR binding, higher = more signal;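 further: score merges 667 nm emission intensity with spot signal to noise over triplicate slides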
[8] = biological target: Follistatin-related protein 3 (Homo sapiens) (UniProt O95633); experiment: FSTL3 binders on small-molecule microarrays, primary screen, biochemical, small-molecule microarray, 635 nm fluorescence (AID 1105); conditions: FSTL3 binding, higher = more signal;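 further: score merges emission near 667 nm and signal to noise per printed spot across three slides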
[9] = biological target: Dickkopf-related protein 1 (Homo sapiens) (UniProt O94907); experiment: DKK1 binders on small-molecule microarrays, primary screen, biochemical, small-molecule microarray, 635 nm fluorescence scan (AID 1106); conditions: DKK1 binding, higher = more signal;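 further: score merges emission near 667 nm with signal to noise over three replicate slides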
[10] = system: Inhibin beta A chain (activin A); experiment: INHBA (activin A) binders on microarrays, primary screen, biochemical, small-molecule microarray, 635 nm fluorescence scan (AID 1107); conditions: small-molecule microarray binding, higher = more signal;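 further: mouse activin A protein probed at 4.33 µg/mL on printed slides; score merges bound-protein fluorescence near 667 nm with spot signal-to-noise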
[11] = system: Human papillomavirus type 1a protein E7 (residues 44-93); experiment: HPV1a E7 fragment binders on microarrays, primary screen, biochemical, small-molecule microarray, residues 44-93, 635 nm fluorescence (AID 1108); conditions: small-molecule microarray binding, fluorescence 635 nm; higher = more signal;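 further: E7 fragment applied at 1 µg/mL in TBST for 1 h at 4 C; score combines spot fluorescence with its signal to noise ratio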
[12] = modulators of HCV replicon luciferase signal, primary screen, HCV replication inhibitor project, Huh7 cells, luciferase reporter (AID 1109); conditions: 48 h, higher = more signal;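 further: huh7 hepatoma cells harbouring a luciferase neomycin HCV replicon reporter; luciferase luminescence as measure of HCV replicon replication; test concentration not given here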
[13] = biological target: Left-right determination factor 2 (Homo sapiens) (UniProt O00292); experiment: LEFTY2 binders on small-molecule microarrays, primary screen, biochemical, small-molecule microarray, 635 nm fluorescence scan (AID 1110); conditions: LEFTY2 binding, higher = more signal
[14] = biological target: Calmodulin-1 (Homo sapiens) (UniProt P0DP23); experiment: CALM1 binders on microarrays, EGTA buffer, profiling panel, biochemical, small-molecule microarray, Cy5-labelled CALM1 (AID 1111); conditions: Cy5-CALM1 binding fluorescence, higher = more signal;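 further: labelled calmodulin applied in Tris saline Tween buffer holding calcium plus EGTA and DTT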
[15] = biological target: Calmodulin-1 (Homo sapiens) (UniProt P0DP23); experiment: calcium-bound CALM1 binders on microarrays, profiling panel, artefact control for SMM control-protein annotation, biochemical, small-molecule microarray, Cy5-labelled CALM1, plus calcium (AID 1112); conditions: Cy5-CALM1 binding fluorescence, higher = more signal;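 further: score merges spot fluorescence with signal to noise from triplicate slides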
[16] = small-molecule microarray binders of probe aWnt5a, primary screen, biochemical, biotinylated probe, 635/667 nm fluorescence (AID 1113); conditions: higher = more signal;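 further: score merges 667 nm fluorescence intensity with signal-to-noise per printed feature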
[17] = small-molecule microarray binders of probe aShh, primary screen, biochemical, biotinylated probe, 635/667 nm fluorescence (AID 1114); conditions: higher = more signal;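 further: probe is biotin-labelled aShh protein from a stem cell growth factor screen; measures binding of labelled protein to compounds printed on the slide; score merges feature fluorescence at 667 nm with signal-to-noise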
[18] = small-molecule microarray binders of probe aNog, primary screen, biochemical, biotinylated probe, 635/667 nm fluorescence (AID 1115); conditions: higher = more signal;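 further: probe is biotinylated aNog protein used at 0.15 µg/mL for 1 h at 4 C; z-score combines 667 nm fluorescence of each spot with its signal to noise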
[19] = biological target: Torsin-1A-interacting protein 1 (Homo sapiens) (UniProt Q5JTV8); experiment: LAP1 binders from COS7 cell lysate, primary screen, small-molecule microarray, 635/667 nm fluorescence (AID 1116); conditions: COS7-hLAP1 lysate binding, 635 nm fluorescence, higher = more signal
[20] = biological target: Alpha-bungarotoxin (Bungarus multicinctus) (UniProt P60615); experiment: alpha-bungarotoxin binders on microarray, profiling panel, artefact control for SMM control protein annotation, biochemical, small-molecule microarray, Alexa647 label, 635/667 nm fluorescence (AID 1117); conditions: alpha-BTX-A647 binding fluorescence, higher = more signal
Alpha-bungarotoxin (Bungarus multicinctus), sequence (P60615 whole entry, looked up): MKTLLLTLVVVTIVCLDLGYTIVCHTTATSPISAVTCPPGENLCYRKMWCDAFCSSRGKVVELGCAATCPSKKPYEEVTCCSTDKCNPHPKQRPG

Dickkopf-related protein 1 (Homo sapiens), sequence (O94907 whole entry, looked up): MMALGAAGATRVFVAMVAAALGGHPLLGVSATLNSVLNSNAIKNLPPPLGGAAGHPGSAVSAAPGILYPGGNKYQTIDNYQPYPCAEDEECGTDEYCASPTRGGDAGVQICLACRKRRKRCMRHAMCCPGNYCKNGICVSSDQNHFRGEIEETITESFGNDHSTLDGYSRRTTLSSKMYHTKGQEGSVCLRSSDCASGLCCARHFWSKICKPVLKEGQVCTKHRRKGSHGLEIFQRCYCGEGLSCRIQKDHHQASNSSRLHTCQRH
Epidermal growth factor receptor (Homo sapiens), sequence (P00533 whole entry, looked up): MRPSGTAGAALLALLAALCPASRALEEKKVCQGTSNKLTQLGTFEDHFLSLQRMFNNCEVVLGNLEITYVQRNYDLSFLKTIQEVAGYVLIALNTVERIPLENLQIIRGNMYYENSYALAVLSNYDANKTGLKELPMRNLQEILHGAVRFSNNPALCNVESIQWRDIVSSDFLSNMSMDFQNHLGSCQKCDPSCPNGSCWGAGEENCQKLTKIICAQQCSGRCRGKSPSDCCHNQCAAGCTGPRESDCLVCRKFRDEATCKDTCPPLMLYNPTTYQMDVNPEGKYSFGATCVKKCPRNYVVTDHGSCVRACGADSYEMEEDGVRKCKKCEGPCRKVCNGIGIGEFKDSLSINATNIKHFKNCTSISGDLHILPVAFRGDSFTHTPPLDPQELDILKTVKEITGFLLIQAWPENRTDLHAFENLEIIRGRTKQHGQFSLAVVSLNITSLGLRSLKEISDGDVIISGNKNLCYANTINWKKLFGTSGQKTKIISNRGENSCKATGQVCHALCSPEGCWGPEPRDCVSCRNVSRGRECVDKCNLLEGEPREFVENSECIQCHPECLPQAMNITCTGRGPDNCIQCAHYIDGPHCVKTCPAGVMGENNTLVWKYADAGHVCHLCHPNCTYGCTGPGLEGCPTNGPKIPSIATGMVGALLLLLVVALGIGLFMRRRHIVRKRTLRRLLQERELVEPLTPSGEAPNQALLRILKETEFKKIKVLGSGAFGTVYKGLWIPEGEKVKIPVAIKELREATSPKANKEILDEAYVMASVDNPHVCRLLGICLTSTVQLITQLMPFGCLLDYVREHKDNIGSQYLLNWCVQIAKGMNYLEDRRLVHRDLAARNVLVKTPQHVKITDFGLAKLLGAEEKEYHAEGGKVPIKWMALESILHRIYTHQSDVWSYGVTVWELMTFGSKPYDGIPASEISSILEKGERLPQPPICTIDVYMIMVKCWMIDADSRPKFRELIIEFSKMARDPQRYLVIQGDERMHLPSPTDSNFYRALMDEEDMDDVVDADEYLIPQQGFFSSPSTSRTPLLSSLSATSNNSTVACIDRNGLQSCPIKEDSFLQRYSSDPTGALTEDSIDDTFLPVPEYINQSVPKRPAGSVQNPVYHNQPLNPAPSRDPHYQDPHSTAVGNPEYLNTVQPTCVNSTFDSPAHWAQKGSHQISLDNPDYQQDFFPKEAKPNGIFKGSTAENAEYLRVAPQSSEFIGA
Torsin-1A-interacting protein 1 (Homo sapiens), sequence (Q5JTV8 whole entry, looked up): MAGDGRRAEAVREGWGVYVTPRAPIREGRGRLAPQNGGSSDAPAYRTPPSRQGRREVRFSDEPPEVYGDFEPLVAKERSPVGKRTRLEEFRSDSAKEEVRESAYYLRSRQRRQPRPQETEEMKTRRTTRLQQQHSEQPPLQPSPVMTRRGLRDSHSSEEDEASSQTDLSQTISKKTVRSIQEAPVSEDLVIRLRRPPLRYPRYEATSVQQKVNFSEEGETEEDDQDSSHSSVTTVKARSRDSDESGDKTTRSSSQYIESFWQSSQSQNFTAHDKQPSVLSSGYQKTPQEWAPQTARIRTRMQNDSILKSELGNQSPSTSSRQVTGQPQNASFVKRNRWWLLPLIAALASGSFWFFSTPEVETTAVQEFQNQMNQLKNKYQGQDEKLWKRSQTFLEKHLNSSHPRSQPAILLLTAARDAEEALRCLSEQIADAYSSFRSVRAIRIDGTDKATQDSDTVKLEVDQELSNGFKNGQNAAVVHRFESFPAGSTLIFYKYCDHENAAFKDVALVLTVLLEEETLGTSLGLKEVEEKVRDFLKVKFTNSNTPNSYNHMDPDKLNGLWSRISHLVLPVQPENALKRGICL
Follistatin-related protein 3 (Homo sapiens), sequence (O95633 whole entry, looked up): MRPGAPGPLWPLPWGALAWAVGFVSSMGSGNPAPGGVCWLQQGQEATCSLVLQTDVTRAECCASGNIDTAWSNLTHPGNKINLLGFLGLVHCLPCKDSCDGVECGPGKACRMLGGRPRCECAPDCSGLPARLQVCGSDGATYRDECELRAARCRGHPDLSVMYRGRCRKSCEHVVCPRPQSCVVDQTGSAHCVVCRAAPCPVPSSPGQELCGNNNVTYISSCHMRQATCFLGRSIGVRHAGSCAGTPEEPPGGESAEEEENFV
Left-right determination factor 2 (Homo sapiens), sequence (O00292 whole entry, looked up): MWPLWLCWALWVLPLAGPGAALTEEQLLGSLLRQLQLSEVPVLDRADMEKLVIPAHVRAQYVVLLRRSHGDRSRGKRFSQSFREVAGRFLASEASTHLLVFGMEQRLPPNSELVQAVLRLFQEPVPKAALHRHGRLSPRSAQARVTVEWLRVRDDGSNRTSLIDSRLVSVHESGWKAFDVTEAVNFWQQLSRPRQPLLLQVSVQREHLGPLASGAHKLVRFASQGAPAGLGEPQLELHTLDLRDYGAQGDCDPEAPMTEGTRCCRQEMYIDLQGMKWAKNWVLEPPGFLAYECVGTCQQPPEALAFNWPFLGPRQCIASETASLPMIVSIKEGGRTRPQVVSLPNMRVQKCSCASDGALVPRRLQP
Fibroblast growth factor 10 (Homo sapiens), sequence (O15520 whole entry, looked up): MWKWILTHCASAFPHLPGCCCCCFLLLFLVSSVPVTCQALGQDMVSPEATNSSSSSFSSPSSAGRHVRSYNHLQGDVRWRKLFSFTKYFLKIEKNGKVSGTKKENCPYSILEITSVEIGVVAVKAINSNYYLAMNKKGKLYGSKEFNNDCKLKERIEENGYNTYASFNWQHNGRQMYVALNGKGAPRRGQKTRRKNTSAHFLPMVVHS

CCCC[C@H]1C[C@@H]1[C@@H]1N(P(=O)(c2ccccc2)c2ccccc2)C[C@@](O)(c2ccccc2)CC12CC2
composite z-score [1]: 0.17
composite z-score [2]: 1.12
composite z-score [3]: 1.28
z-score [4]: -0.644 (inactive)
composite z-score [5]: -0.295
composite z-score [6]: 0.0826
composite z-score [7]: -0.678
composite z-score [8]: 0.21
composite z-score [9]: -1.51
composite z-score [10]: 0.973
composite z-score [11]: 0.713
z-score [12]: -2.71
composite z-score [13]: -1.06
composite z-score [14]: 1.96
composite z-score [15]: 1.03
composite z-score [16]: 0.145
composite z-score [17]: 0.149
composite z-score [18]: -0.753
composite z-score [19]: 0.727
composite z-score [20]: 0.217

COCCOC(=O)N1C(=O)[C@@]2(c3ccccc31)[C@H](C(=O)N1CCCCCCC1)[C@H]1C(=O)O[C@H](c3ccccc3)[C@H](c3ccccc3)N1[C@@H]2c1ccc(OCCO)cc1
composite z-score [1]: 2.08
composite z-score [2]: 3.12
composite z-score [3]: 1.76
z-score [4]: -0.69 (inactive)
composite z-score [5]: 1.69
composite z-score [6]: 1.49
composite z-score [7]: 2.05
composite z-score [8]: 1.79
composite z-score [9]: 2.72
composite z-score [10]: 1.77
composite z-score [11]: 1.63
z-score [12]: -2.07
composite z-score [13]: 1.91
composite z-score [14]: 3.2
composite z-score [15]: 1.76
composite z-score [16]: 1.65
composite z-score [17]: 3.65
composite z-score [18]: 3.67
composite z-score [19]: 5.73
composite z-score [20]: 4.02

COCCOC(=O)N1C(=O)[C@@]2(c3ccccc31)[C@H](C(=O)N1CCc3cc(OC)c(OC)cc3C1)[C@H]1C(=O)O[C@H](c3ccccc3)[C@H](c3ccccc3)N1[C@@H]2c1ccc(O)cc1
composite z-score [1]: 1.38
composite z-score [2]: 0.0664
composite z-score [3]: 0.299
z-score [4]: 0.251 (inactive)
composite z-score [5]: 0.375
composite z-score [6]: 0.691
composite z-score [7]: 0.431
composite z-score [8]: 0.671
composite z-score [9]: 0.503
composite z-score [10]: 0.407
composite z-score [11]: 1.13
z-score [12]: -0.515
composite z-score [13]: 0.337
composite z-score [14]: 1.38
composite z-score [15]: 0.116
composite z-score [16]: -0.0125
composite z-score [17]: -0.0769
composite z-score [18]: 0.511
composite z-score [19]: 1.94
composite z-score [20]: 1.65

CO[C@H]1O[C@H](CO)[C@@H](OC(=O)Nc2cccc(F)c2)[C@H](OC(=O)Nc2ccccc2)[C@H]1OC(=O)Nc1ccccc1
composite z-score [1]: 1.46
composite z-score [2]: -0.0312
composite z-score [3]: 0.55
z-score [4]: -0.0505 (inactive)
composite z-score [5]: 1.52
composite z-score [6]: 1.35
composite z-score [7]: 0.162
composite z-score [8]: 1.49
composite z-score [9]: 0.18
composite z-score [10]: 0.417
composite z-score [11]: 1.52
z-score [12]: -3.16
composite z-score [13]: 0.238
composite z-score [14]: 0.183
composite z-score [15]: -0.467
composite z-score [16]: -0.0222
composite z-score [17]: 0.536
composite z-score [18]: 0.919
composite z-score [19]: 1.29
composite z-score [20]: 1.53

O=C(O)[C@H](Cc1ccccc1)n1cc(-c2ccccc2)nn1
composite z-score [1]: 0.0064
composite z-score [2]: -0.284
composite z-score [3]: -0.367
z-score [4]: -0.544 (inactive)
composite z-score [5]: 0.467
composite z-score [6]: 0.569
composite z-score [7]: 0.293
composite z-score [8]: 0.179
composite z-score [9]: 0.31
composite z-score [10]: 0.267
composite z-score [11]: 0.52
z-score [12]: 0.36
composite z-score [13]: 0.506
composite z-score [14]: 0.14
composite z-score [15]: -0.372
composite z-score [16]: -0.152
composite z-score [17]: -0.237
composite z-score [18]: 0.297
composite z-score [19]: 0.635
composite z-score [20]: 0.327

CCCCC(O)C1C=CC2C(=O)N(C)C(=O)C2N1N1CCCCC1 (stereo not given)
composite z-score [1]: 0.933
composite z-score [2]: 0.945
composite z-score [3]: 0.743
z-score [4]: 0.871 (inactive)
composite z-score [5]: 0.546
composite z-score [6]: -0.0038
composite z-score [7]: 0.229
composite z-score [8]: 0.574
composite z-score [9]: 0.0003
composite z-score [10]: 1.42
composite z-score [11]: 1.34
z-score [12]: 0.0634
composite z-score [13]: 0.462
composite z-score [14]: 0.0471
composite z-score [15]: -0.665
composite z-score [16]: 0.0251
composite z-score [17]: 0.156
composite z-score [18]: -0.294
composite z-score [19]: 0.893
composite z-score [20]: 1.16

COc1ccc([C@H]2OC[C@@H]3CCC(=O)N32)cc1
composite z-score [1]: 0.178
composite z-score [2]: -0.235
composite z-score [3]: -0.374
z-score [4]: -0.00375 (inactive)
composite z-score [5]: 0.66
composite z-score [6]: 1.17
composite z-score [7]: 0.339
composite z-score [8]: 0.954
composite z-score [9]: 0.294
composite z-score [10]: 0.0892
composite z-score [11]: 0.493
z-score [12]: 0.574
composite z-score [13]: 0.556
composite z-score [14]: -0.313
composite z-score [15]: -0.525
composite z-score [16]: -0.18
composite z-score [17]: 0.0062
composite z-score [18]: -0.324
composite z-score [19]: 0.493
composite z-score [20]: -0.122

COCC(=C=CC[C@H](O)c1ccccc1OCCO)CCO
composite z-score [1]: 1.52
composite z-score [2]: 0.0439
composite z-score [3]: -0.423
z-score [4]: 0.338 (inactive)
composite z-score [5]: 0.919
composite z-score [6]: 0.485
composite z-score [7]: -0.865
composite z-score [8]: 0.612
composite z-score [9]: 0.274
composite z-score [10]: 0.564
composite z-score [11]: 0.0008
z-score [12]: -0.266
composite z-score [13]: -0.378
composite z-score [14]: -0.0866
composite z-score [15]: -0.037
composite z-score [16]: -0.096
composite z-score [17]: 0.0723
composite z-score [18]: 0.509
composite z-score [19]: 1.34
composite z-score [20]: 0.804

C=C(C(=O)CC[C@H](OC(C)=O)c1ccccc1OCCO)C(C)C
composite z-score [1]: 0.78
composite z-score [2]: -0.287
composite z-score [3]: 0.006
z-score [4]: -1.94 (inactive)
composite z-score [5]: 1.28
composite z-score [6]: -1.29
composite z-score [7]: -0.803
composite z-score [8]: -0.226
composite z-score [9]: -0.284
composite z-score [10]: -0.139
composite z-score [11]: -0.949
z-score [12]: -4.51
composite z-score [13]: -0.343
composite z-score [14]: -0.296
composite z-score [15]: -1.33
composite z-score [16]: -0.119
composite z-score [17]: -0.352
composite z-score [18]: -0.124
composite z-score [19]: 4.35
composite z-score [20]: -0.423

O=C1O[C@@H](c2ccccc2)[C@@H](c2ccccc2)N2[C@@H](c3ccccc3OCCO)[C@]3(C(=O)Nc4ccccc43)[C@@H](C(=O)O)[C@H]12
composite z-score [1]: 1.61
composite z-score [2]: -0.124
composite z-score [3]: 0.148
z-score [4]: -1.71 (inactive)
composite z-score [5]: 0.798
composite z-score [6]: -0.269
composite z-score [7]: -0.447
composite z-score [8]: 0.0073
composite z-score [9]: -0.499
composite z-score [10]: -0.143
composite z-score [11]: 1.32
z-score [12]: -0.73
composite z-score [13]: -0.0445
composite z-score [14]: 0.995
composite z-score [15]: -0.842
composite z-score [16]: -0.0924
composite z-score [17]: -0.229
composite z-score [18]: -0.18
composite z-score [19]: 0.584
composite z-score [20]: 1.04

CCN(CC)c1ccc(N2CC=CC34O[C@@H]5/C=C\CCC(C)OC(=O)C5[C@H]3C(=O)N(CCCCCO)[C@@H]4C2=O)cc1 (stereo not given in full)
composite z-score [1]: -1.01
composite z-score [2]: -0.0549
composite z-score [3]: 0.288
z-score [4]: 0.292 (inactive)
composite z-score [5]: -0.976
composite z-score [6]: -1.02
composite z-score [7]: -0.518
composite z-score [8]: -0.669
composite z-score [9]: -0.555
composite z-score [10]: 0.306
composite z-score [11]: -2.06
z-score [12]: 0.008
composite z-score [13]: -1.5
composite z-score [14]: -0.407
composite z-score [15]: 0.381
composite z-score [16]: -0.0346
composite z-score [17]: -0.253
composite z-score [18]: -0.234
composite z-score [19]: -1.59
composite z-score [20]: -0.324

— PubChem BioAssay
